Measurements reported in PubChem BioAssay (EPA / NIEHS).
Results filed as inconclusive are left out. The source made the active and inactive calls. Rule for the calls, unless noted: active = hit-call score of the fitted dose curve at least 0.9, where 1 is the maximum; inconclusive = response in the unintended direction; inactive = score below 0.9.

Legend:
[1] = read-out: solute carrier (SLCO1B1), SLCO1B1 (gene 10599); test: LTEA_HepaRG_SLCO1B1: Life Technologies and Expression Analysis (LTEA) Assay for solute carrier (SLCO1B1) using HepaRG (AID 2283530; active = hit-call score of the fitted dose curve at least 0.9, where 1 is the maximum; inactive = score below 0.9); settings: mRNA level, 48 h; actives raise or lower the signal
Outline: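 SLCO1B1 transcript read by qRT-PCR (Fluidigm arrays), normalized to three housekeeping genes, after 48 h chemical exposure of HepaRG cells; bidirectional concentration-response fitting versus 0.5% DMSO baseline. Eight-point half-log series, maximum 100 uM.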

[2] = read-out: sulfotransferase 2A1 (SULT2A1), SULT2A1 (gene 6822); test: LTEA_HepaRG_SULT2A1: Life Technologies and Expression Analysis (LTEA) Assay for sulfotransferase 2A1 (SULT2A1) using HepaRG (AID 2283531; active = hit-call score of the fitted dose curve at least 0.9, where 1 is the maximum; inactive = score below 0.9); settings: mRNA level, 48 h; actives raise or lower the signal
Outline: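 HepaRG, 48 h chemical exposure, 8-pt half-log curve from 100 uM in 0.5% DMSO, duplicates. Readout: TaqMan qRT-PCR of SULT2A1 mRNA, housekeeping-normalized. Bidirectional fit vs DMSO baseline.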

[3] = read-out: Transforming Growth Factor (TGFA), TGFA (gene 7039); test: LTEA_HepaRG_TGFA: Life Technologies and Expression Analysis (LTEA) Assay for Transforming Growth Factor (TGFA) using HepaRG (AID 2283532; active = hit-call score of the fitted dose curve at least 0.9, where 1 is the maximum; inactive = score below 0.9); settings: mRNA level, 48 h; actives raise or lower the signal
Outline: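 qRT-PCR read-out of TGFA transcript, normalized to three housekeeping genes, fitted bidirectionally against 0.5% DMSO baseline. Human HepaRG cultures received chemicals for 48 h at eight half-log concentrations, top 100 uM.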

[4] = read-out: Transforming Growth Factor (TGFB1), TGFB1 (gene 7040); test: LTEA_HepaRG_TGFB1: Life Technologies and Expression Analysis (LTEA) Assay for Transforming Growth Factor (TGFB1) Transporter using HepaRG (AID 2283533; active = hit-call score of the fitted dose curve at least 0.9, where 1 is the maximum; inactive = score below 0.9); settings: mRNA level, 48 h; actives raise or lower the signal
Outline: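 qRT-PCR readout of TGFB1 transcript in HepaRG lysates, normalized to three housekeeping genes; gain or loss of signal fitted relative to 0.5% DMSO vehicle. Exposure: 48 h, 8-point curve from 100 uM, duplicate wells.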

[5] = read-out: TIMP1, TIMP1 (gene 7076); test: LTEA_HepaRG_TIMP1: Life Technologies and Expression Analysis (LTEA) Assay for TIMP1 using HepaRG (AID 2283534; active = hit-call score of the fitted dose curve at least 0.9, where 1 is the maximum; inactive = score below 0.9); settings: mRNA level, 48 h; actives raise or lower the signal
Outline: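 HepaRG, 48 h exposure, 8-pt half-log series from 100 uM in 0.5% DMSO, duplicates; TIMP1 transcript by Fluidigm qRT-PCR, housekeeping-normalized; bidirectional curve fit vs DMSO baseline.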

[6] = read-out: Tumor necrosis factor receptor 1 (TNFRSF1A), TNFRSF1A (gene 7132); test: LTEA_HepaRG_TNFRSF1A: Life Technologies and Expression Analysis (LTEA) Assay for Tumor necrosis factor receptor 1 (TNFRSF1A) using HepaRG (AID 2283535; active = hit-call score of the fitted dose curve at least 0.9, where 1 is the maximum; inactive = score below 0.9); settings: mRNA level, 48 h; actives raise or lower the signal
Outline: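 HepaRG, 48 h plating then 48 h chemical exposure, serum-free induction media; 8-pt CRC from 100 uM, half-log, 0.5% DMSO vehicle, duplicates. Readout: TaqMan qRT-PCR (Fluidigm), housekeeping-gene normalized; bidirectional fit vs DMSO.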

[7] = read-out: Thyroid Hormone Responsive (THRSP), THRSP (gene 7069); test: LTEA_HepaRG_THRSP: Life Technologies and Expression Analysis (LTEA) Assay for Thyroid Hormone Responsive (THRSP) using HepaRG (AID 2283536; active = hit-call score of the fitted dose curve at least 0.9, where 1 is the maximum; inactive = score below 0.9); settings: mRNA level, 48 h; actives raise or lower the signal
Outline: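 qRT-PCR read-out (Fluidigm TaqMan), housekeeping-normalized (ACTB/GAPDH/POLR2A). HepaRG, 48 h chemical exposure, 8-pt half-log series from 100 uM in 0.5% DMSO, duplicates. Bidirectional curve fit vs 0.5% DMSO baseline.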

[8] = LTEA_HepaRG_LDH_cytotoxicity: Cytotoxicity Assessment in the Life Technologies and Expression Analysis (LTEA) Assay (AID 2283563)
Outline: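 HepaRG (human liver line), 48 h exposure, 8-pt half-log series from 100 uM, 0.5% DMSO vehicle, duplicates. Read-out: LDH in spent medium. Positive-direction fit vs DMSO baseline.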

[9] = ATG_XTT_Cytotoxicity: Cytotoxicity Assessment in the Attagene TRANS-FACTORIAL HepG2 Assay (AID 2283584)
Outline: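 XTT readout of cell number in transfected HepG2 cells, 24 h post-dosing; DMSO serves as negative control and baseline, with activity taken as loss of viability signal.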

[10] = Tanguay_ZF_120hpf_MORT_legacy: (Legacy) Oregon State University Tanguay Lab 120 Hour Post-fertilization zebrafish Assay for Mortality (AID 2283633)
Outline: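 Brightfield scoring of embryo death (binary) at 24 and 120 hpf; static exposure 6–120 hpf, 28C, sealed and foil-covered. Pronase-dechorionated 5D wild-type larvae, single embryo per well. DMSO 0.64% v/v; trimethyltin chloride 5uM positive control.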

[11] = Tanguay_ZF_120hpf_YSE_legacy: (Legacy) Oregon State University Tanguay Lab 120 Hour Post-fertilization zebrafish Assay for Yolk Sac Edema (AID 2283634)
Outline: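 Binary brightfield scoring of yolk sac edema at 120 hpf; DMSO baseline, gain-of-signal fitting. Dechorionated 5D larvae, one per well, static exposure 6–120 hpf, 28C, 0.64% DMSO. Dead embryos not scored.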

[12] = read-out: Cellular tumor antigen p53 (Homo sapiens) (UniProt P04637); test: LTEA_HepaRG_TP53: Life Technologies and Expression Analysis (LTEA) Assay for Tumor Protein P53 (TP53) using HepaRG (AID 2283537; active = hit-call score of the fitted dose curve at least 0.9, where 1 is the maximum; inactive = score below 0.9); settings: mRNA level, 48 h; actives raise or lower the signal
Outline: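 Gain or loss of TP53 mRNA signal is scored relative to 0.5% DMSO after 48 h chemical treatment of HepaRG liver cells, tested in duplicate at eight half-log concentrations up to 100 uM.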

[13] = TOX21_p53_BLA_p2_viability: Viability Assessment in the Tox21 HCT-116 p53 Agonism Beta-lactamase Assay, Phase 2 (AID 2283591);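 note: actives lower the ATP signal meaning cytotoxicity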
Outline: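 HCT116 p53-bla cells, 4000/well, dosed after 5 h plating (217-fold dilution of DMSO stocks) and incubated 16 h at 37C. Viability taken as cellular ATP by CellTiter-Glo luminescence after 30 min RT; signal loss marks cytotoxicity.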

[14] = molecular target: Cellular tumor antigen p53 (Homo sapiens) (UniProt P04637); test: TOX21_p53_BLA_p2_ratio: Tox21 HCT-116 p53 Agonism Beta-lactamase Assay, Ratio, Phase 2 (AID 2283592)
Chain of Cellular tumor antigen p53 (Homo sapiens) (P04637 whole entry, looked up): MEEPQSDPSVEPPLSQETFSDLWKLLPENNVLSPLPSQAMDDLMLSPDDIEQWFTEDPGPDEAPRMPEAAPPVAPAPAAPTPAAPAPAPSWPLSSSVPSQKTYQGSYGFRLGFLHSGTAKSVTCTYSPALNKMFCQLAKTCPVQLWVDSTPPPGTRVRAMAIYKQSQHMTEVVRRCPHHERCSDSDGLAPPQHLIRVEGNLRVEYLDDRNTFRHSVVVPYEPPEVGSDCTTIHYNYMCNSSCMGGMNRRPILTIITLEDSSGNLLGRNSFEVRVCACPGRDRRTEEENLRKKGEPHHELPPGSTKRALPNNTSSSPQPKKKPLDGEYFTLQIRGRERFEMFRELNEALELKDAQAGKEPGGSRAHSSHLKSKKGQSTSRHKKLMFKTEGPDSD
Outline: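 Readout: blue/green (460/530 nm) FRET emission ratio after 2 h CCF4-AM loading at room temperature, excitation 405 nm. HCT116 p53 bla cells, 16 h compound exposure at 37C, 5% CO2; agonist direction fitted against DMSO baseline.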

[15] = TOX21_p53_BLA_p3_viability: Viability Assessment in the Tox21 HCT-116 p53 Agonism Beta-lactamase Assay, Phase 3 (AID 2283593);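 note: cells exposed to compound for 16 h before reading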
Outline: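 HCT116 cells, 4000/well, dosed 5 h after plating by pin transfer (217-fold dilution from DMSO stock) and incubated 16 h at 37C, 5% CO2. Viability read as ATP luminescence with CellTiter-Glo after 30 min at room temperature.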

[16] = molecular target: Cellular tumor antigen p53 (Homo sapiens) (UniProt P04637); test: TOX21_p53_BLA_p3_ratio: Tox21 HCT-116 p53 Agonism Beta-lactamase Assay, Ratio, Phase 3 (AID 2283596)
Outline: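 Cells were seeded at 4000/well, rested 5 h at 37C, then dosed with DMSO compound solutions (217-fold dilution) for 16 h. CCF4-AM substrate was loaded for 2 h at room temperature, and the 460/530 nm emission ratio was fitted for gain of signal versus DMSO.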

[17] = molecular target: Cellular tumor antigen p53 (Homo sapiens) (UniProt P04637); test: TOX21_p53_BLA_p5_ratio: Tox21 HCT-116 p53 Agonism Beta-lactamase Assay, Ratio, Phase 5 (AID 2283599)
Outline: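 HCT-116 p53-bla cells (4000/well) plated 5 h, dosed with compound (217-fold DMSO dilution) for 16 h at 37 C; CCF4-AM substrate 2 h at room temperature. Activity is the 460/530 nm emission ratio (405 nm excitation), fitted in gain-of-signal direction versus DMSO.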

[18] = TOX21_p53_BLA_p5_viability: Viability Assessment in the Tox21 HCT-116 p53 Agonism Beta-lactamase Assay, Phase 5 (AID 2283600)
Outline: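 ATP luminescence (CellTiter-Glo, 30 min, RT) served as the viability read-out, with loss of signal indicating cytotoxicity. Compounds in DMSO were pinned at a 217-fold dilution onto 4000 cells/well and incubated 16 h, 37C.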

[19] = molecular target: Cellular tumor antigen p53 (Homo sapiens) (UniProt P04637); test: TOX21_p53_BLA_p4_ratio: Tox21 HCT-116 p53 Agonism Beta-lactamase Assay, Ratio, Phase 4 (AID 2283601)
Outline: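 HCT-116 p53 beta-lactamase reporter cells (4000/well) preincubated 5 h, then compound (217-fold dilution of DMSO stock) for 16 h at 37C. CCF4-AM substrate added 2 h at room temperature; 460/530 nm emission ratio fitted upward versus DMSO.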

Measured: outcome

CCCCC(CC)C(=O)O (stereo not drawn)
not listed: [12] | [13] | [14] | [15] | [16] | [17] | [18] | [19]
inactive: all other assays above

CC(=O)Nc1ccc(O)cc1
not listed: [12] | [13] | [14] | [15] | [16] | [17] | [18] | [19]
inactive: all other assays above

CCC(C)c1ccccc1O (stereo not drawn)
not listed: [12] | [13] | [14] | [15] | [16] | [17] | [18] | [19]
inactive: all other assays above

O=C1Cc2ccccc2N1c1c(Cl)cccc1Cl
inactive: [9]

COCC1CCC(CO)CC1 (stereo not drawn)
inactive: [9]

CCO[Si](CCC1CCC2OC2C1)(OCC)OCC (stereo not drawn)
inactive: [9]

CCOC=C(C(=O)OCC)C(=O)OCC
inactive: [9]

CCCCCCCC(OC)OC
inactive: [9]

O=C(c1ccccc1)c1ccccc1
inactive: all assays above

OCC(CO)(CBr)CBr
inactive: [1] | [2] | [3] | [4] | [5] | [6] | [7] | [8] | [10] | [11]

O=C1c2ccc(O)c(O)c2C(=O)c2c(O)ccc(O)c21
inactive: [9]
